In PubChem BioAssay:

Test system: not listed separately
Assay: probe aNOTCH2 binding on compound microarray – biochemical, small-molecule microarray, 635/667 nm fluorescence, primary screen (AID 1121);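 note: score merges feature fluorescence read at 667 nm with its signal to noise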
Conditions: higher = more signal

SMILES | composite z-score
O=C(NCc1ccccc1)[C@@H]1c2ccccc2C(=O)N(C2Cc3ccccc3C2)[C@H]1c1ccc(CO)cc1 | -0.0249
COC(=O)c1c2oc(c1C(=O)OC)C(=O)NC1(CCCCC1)c1cn(nn1)C[C@H](Cc1ccccc1)NC(=O)N[C@H](CO)CC2 | -0.167
CCCCCCc1nc(-c2ccc(-c3ccc(Cl)c(Cl)c3)o2)cc2c1[Si](C(C)C)(C(C)C)O[C@H]2c1ccccc1 | -0.153
COCCOC(=O)N1C(=O)[C@@]2(c3cc(C#CC4(O)CCCCCC4)ccc31)[C@H](C(=O)Nc1nc3ccccc3s1)[C@H]1C(=O)O[C@H](c3ccccc3)[C@H](c3ccccc3)N1[C@@H]2c1ccc(OCCO)cc1 | -0.0009
COC(=O)[C@@]1(Cc2ccc(OC)cc2)[C@H]2c3cc(C(=O)N4CCCC4)n(CCCNc4ncc(C(F)(F)F)cc4Cl)c3C[C@H]2CN1C(=O)c1ccccc1 | 0.787
COC(=O)[C@@]1(Cc2ccc(OC)cc2)[C@H]2c3cc(C(=O)N4CCCC4)n(CCc4ccc(O)c(O)c4)c3C[C@H]2CN1C(=O)c1ccccc1 | 0.336
Cc1c(NC(=O)/C(C#N)=C/c2cccc([N+](=O)[O-])c2)c(=O)n(-c2ccccc2)n1C | 0.993
C[N+](C)(C)CCCC[C@@H]1NC(=O)[C@@H]2C[C@H](C(=O)NCCCCCCNC(=O)CS)[C@H](c3ccc(O)cc3)N2C1=O | -0.115
COC(=O)[C@@]1(Cc2ccccc2)[C@H]2c3cc(C(=O)N4CCCC4)n(Cc4ccc(O)c(OC)c4)c3C[C@H]2CN1C(=O)c1ccccc1 | 0.302
O=C1O[C@@H](c2ccccc2)[C@@H](c2ccccc2)N2[C@@H](c3ccccc3OCCO)[C@]3(C(=O)Nc4ccccc43)[C@@H](C(=O)O)[C@H]12 | -0.0657
CCCNC(=O)[C@@H]1c2ccccc2C(=O)N(Cc2ccccc2OC)[C@H]1c1ccc(CO)cc1 | -0.0966
CC[C@@H]1C=C(C(=O)O)[C@H](c2ccc(C)cc2)N1S(=O)(=O)c1ccc(C)cc1 | -0.101
O=C1O[C@H](c2ccccc2)[C@H](c2ccccc2)N2[C@H]1[C@@H](C(=O)NC[C@H](O)c1ccccc1)[C@]1(C(=O)Nc3ccccc31)[C@H]2c1ccc(O)cc1 | -0.0629
Cc1ccc(S[C@]2(C(=O)NCC(C)C)CC(=O)N(Cc3cc(C(F)(F)F)cc(C(F)(F)F)c3)[C@@H]2c2ccc(CO)cc2)cc1 | 0.0362
COCCOC(=O)N1C(=O)[C@@]2(c3cc(C#CC4=CCCCC4)ccc31)[C@H](c1ccc(OCCO)cc1)N1[C@H](c3ccccc3)[C@H](c3ccccc3)OC(=O)[C@H]1[C@@H]2C(=O)N1CCc2cc(OC)c(OC)cc2C1 | -0.0677
COc1ccccc1CN1C(=O)c2ccccc2[C@@H](C(=O)NCc2ccccc2)[C@@H]1c1ccc(CO)cc1 | -0.0984
COCCOC(=O)N1C(=O)[C@@]2(c3ccccc31)[C@H](C(N)=O)[C@H]1C(=O)O[C@H](c3ccccc3)[C@H](c3ccccc3)N1[C@@H]2c1ccc(O)cc1 | -0.104
C=C(/C(=C/C[C@H](OC(C)=O)c1ccc(OCCO)cc1)c1cc(C(=O)OC)ccc1OC)C(C)C | -0.0666
COCCCNC(=O)[C@@]1(Sc2ccc(C)cc2)CC(=O)N(Cc2ccccc2Cl)[C@@H]1c1ccc(CO)cc1 | -0.14
O=C(O)[C@H](Cc1ccccc1)n1cc(-c2ccccc2)nn1 | -0.164
CC(C)[Si](C#CCCCC#N)(Oc1ccccc1Br)C(C)C | -0.092
C=CC1c2cc(O)c(OC)cc2CCN1Cc1cccc(OC(F)(F)F)c1 (centres undefined) | -0.16
O=C1OCCC=C[C@H]2OC34C=CCN(Cn5nnc6ccccc65)C(=O)[C@H]3N(CCO)C(=O)[C@@H]4C12 (some centres undefined) | -0.227
CC(C)[Si](C#C[Si](C(C)C)(C(C)C)C(C)C)(O[C@H](C)c1cn(Cc2ccccc2)nn1)C(C)C | -0.0956

Biological target: Carbonic anhydrase 2 (Homo sapiens) (UniProt P00918)
Assay: compounds binding carbonic anhydrase 2 – biochemical, small-molecule microarray, Alexa647-labelled CAII, profiling panel (AID 1122)
Conditions: CAII-A647 binding fluorescence, higher = more signal

SMILES | composite z-score
COC(=O)C[C@H]1O[C@@H](CCc2ccccc2)[C@@H](C)[C@@H]1[Si](C)(C)c1ccc(OC)cc1 | -0.394
CC(=CC1CCCCC1)[C@@H](NC(=O)c1cccnc1)c1ccc(-c2ccccc2)cc1 | 0.0804
[N-]=[N+]=Nc1ccccc1C[C@]1(C(=O)NCC(O)CO)N=C(c2ccc(OCCCO)cc2)O[C@H]1c1ccccc1 (some centres undefined) | 0.629
COCC(=C=CC[C@H](O)c1cccc(OCCO)c1)CCO | 0.462
COC(=O)[C@H](Cc1ccccc1)N[C@H](/C=C/C1CC1)[C@@H](O)Cc1ccccc1 | -0.36
C=CCOC(=O)[C@H]1[C@@H]2C(=O)O[C@@H](c3ccccc3)[C@@H](c3ccccc3)N2[C@@H](c2ccc(OCCOC(=O)[C@@H]3C[C@@H]4C(=O)N5CCC[C@H]5C(=O)N4[C@@H]3c3cccc(OCCO)c3)cc2)[C@]12C(=O)Nc1ccc(I)cc12 | 0.269
COCC(=C=CC[C@@H](O)c1ccc(OCCO)cc1)C[C@@H](O)c1ccccn1 | 0.532
COc1ccc([Si](C)(C)[C@@H]2[C@@H](CCO)O[C@]3(C(=O)N(Cc4cccc(N5CCOC5=O)c4)c4ccccc43)[C@H]2C)cc1 | 0.219
[N-]=[N+]=Nc1ccccc1[C@H]1OC(c2ccc(OCCCO)cc2)=N[C@@]1(Cc1ccccc1)C(=O)N1CCOCC1 | 0.523
CN1C(=O)C2C=CC(C(O)C=Cc3ccc([N+](=O)[O-])cc3)N(Nc3ccccc3)C2C1=O (centres undefined) | 0.624
C#CCOc1ccc(C[C@@H](C(=O)OC)N(CC#C)[C@@H](/C=C/C2CC2)[C@H](O)Cc2ccccc2)cc1 | 0.0591
O=C(NCc1ccccc1)[C@@H]1c2ccccc2C(=O)N(C2Cc3ccccc3C2)[C@H]1c1ccc(CO)cc1 | 0.767
COC(=O)c1c2oc(c1C(=O)OC)C(=O)NC1(CCCCC1)c1cn(nn1)C[C@H](Cc1ccccc1)NC(=O)N[C@H](CO)CC2 | 0.269
CCCCCCc1nc(-c2ccc(-c3ccc(Cl)c(Cl)c3)o2)cc2c1[Si](C(C)C)(C(C)C)O[C@H]2c1ccccc1 | 0.739
COCCOC(=O)N1C(=O)[C@@]2(c3cc(C#CC4(O)CCCCCC4)ccc31)[C@H](C(=O)Nc1nc3ccccc3s1)[C@H]1C(=O)O[C@H](c3ccccc3)[C@H](c3ccccc3)N1[C@@H]2c1ccc(OCCO)cc1 | 0.503
COC(=O)[C@@]1(Cc2ccc(OC)cc2)[C@H]2c3cc(C(=O)N4CCCC4)n(CCCNc4ncc(C(F)(F)F)cc4Cl)c3C[C@H]2CN1C(=O)c1ccccc1 | 0.516
COC(=O)[C@@]1(Cc2ccc(OC)cc2)[C@H]2c3cc(C(=O)N4CCCC4)n(CCc4ccc(O)c(O)c4)c3C[C@H]2CN1C(=O)c1ccccc1 | 0.79
Cc1c(NC(=O)/C(C#N)=C/c2cccc([N+](=O)[O-])c2)c(=O)n(-c2ccccc2)n1C | 0.792

SMILES | composite z-score
C[N+](C)(C)CCCC[C@@H]1NC(=O)[C@@H]2C[C@H](C(=O)NCCCCCCNC(=O)CS)[C@H](c3ccc(O)cc3)N2C1=O | 0.82
COC(=O)[C@@]1(Cc2ccccc2)[C@H]2c3cc(C(=O)N4CCCC4)n(Cc4ccc(O)c(OC)c4)c3C[C@H]2CN1C(=O)c1ccccc1 | 0.83
O=C1O[C@@H](c2ccccc2)[C@@H](c2ccccc2)N2[C@@H](c3ccccc3OCCO)[C@]3(C(=O)Nc4ccccc43)[C@@H](C(=O)O)[C@H]12 | 0.441
CCCNC(=O)[C@@H]1c2ccccc2C(=O)N(Cc2ccccc2OC)[C@H]1c1ccc(CO)cc1 | 0.604
CC[C@@H]1C=C(C(=O)O)[C@H](c2ccc(C)cc2)N1S(=O)(=O)c1ccc(C)cc1 | 0.759
O=C1O[C@H](c2ccccc2)[C@H](c2ccccc2)N2[C@H]1[C@@H](C(=O)NC[C@H](O)c1ccccc1)[C@]1(C(=O)Nc3ccccc31)[C@H]2c1ccc(O)cc1 | 0.66
Cc1ccc(S[C@]2(C(=O)NCC(C)C)CC(=O)N(Cc3cc(C(F)(F)F)cc(C(F)(F)F)c3)[C@@H]2c2ccc(CO)cc2)cc1 | 0.78
COCCOC(=O)N1C(=O)[C@@]2(c3cc(C#CC4=CCCCC4)ccc31)[C@H](c1ccc(OCCO)cc1)N1[C@H](c3ccccc3)[C@H](c3ccccc3)OC(=O)[C@H]1[C@@H]2C(=O)N1CCc2cc(OC)c(OC)cc2C1 | 0.342
COc1ccccc1CN1C(=O)c2ccccc2[C@@H](C(=O)NCc2ccccc2)[C@@H]1c1ccc(CO)cc1 | 0.544
COCCOC(=O)N1C(=O)[C@@]2(c3ccccc31)[C@H](C(N)=O)[C@H]1C(=O)O[C@H](c3ccccc3)[C@H](c3ccccc3)N1[C@@H]2c1ccc(O)cc1 | 0.54
C=C(/C(=C/C[C@H](OC(C)=O)c1ccc(OCCO)cc1)c1cc(C(=O)OC)ccc1OC)C(C)C | 0.767
COCCCNC(=O)[C@@]1(Sc2ccc(C)cc2)CC(=O)N(Cc2ccccc2Cl)[C@@H]1c1ccc(CO)cc1 | 0.718
O=C(O)[C@H](Cc1ccccc1)n1cc(-c2ccccc2)nn1 | 0.155
CC(C)[Si](C#CCCCC#N)(Oc1ccccc1Br)C(C)C | 0.508
C=CC1c2cc(O)c(OC)cc2CCN1Cc1cccc(OC(F)(F)F)c1 (centres undefined) | 0.893
O=C1OCCC=C[C@H]2OC34C=CCN(Cn5nnc6ccccc65)C(=O)[C@H]3N(CCO)C(=O)[C@@H]4C12 (some centres undefined) | 0.866
CC(C)[Si](C#C[Si](C(C)C)(C(C)C)C(C)C)(O[C@H](C)c1cn(Cc2ccccc2)nn1)C(C)C | 0.48
